For 7 molecules, outcome and AC50 results are on record in PubChem BioAssay (EPA / NIEHS).

Experiment [1] in a line: ACEA_ER_80hr: ACEA Biosciences xCELLigence Real-Time Cell Analysis on Estrogen Receptor Agonism for Proliferation (AID 2282667; active = hit-call score of the fitted dose curve at least 0.9, where 1 is the maximum). To be noted: T47D proliferation, impedance (xCELLigence), 80 h. A digest of the protocol: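 T47D human breast cells were seeded on electrode plates, monitored overnight, then exposed continuously to compounds in eight-point 1:4 dilutions from 100 uM (max 0.5% DMSO). Impedance-based growth was read at 80 h, fitted upward relative to DMSO.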

Experiment [2] is described as follows: ATG_CRE_CIS: Attagene CIS-FACTORIAL HepG2 Assay for human cAMP Responsive Element (CRE) binding protein 3 (AID 2282926). The following applies: HepG2 CRE cis-reporter, Attagene multiplexed mRNA; actives raise or lower the signal. A digest of the protocol: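 Capillary electrophoresis of 6-FAM-labelled, HpaI-digested PCR products quantified reporter transcripts. These came from HepG2 transiently transfected with cis-element reporters and exposed to test chemicals for 24 hours, with DMSO defining baseline activity.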

For experiment [3], the target named is CCAAT/enhancer-binding protein beta (Homo sapiens) (UniProt P17676). Kind of experiment: ATG_C_EBP_CIS: Attagene CIS-FACTORIAL HepG2 Assay for human CCAAT/Enhancer Binding Protein (C/EBP) beta (AID 2282927). The following applies: HepG2 Attagene cis-factorial transcription factor reporter; actives raise or lower the signal. A digest of the protocol: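 HepG2 transiently transfected with multiplexed reporter units under cis-regulatory promoters reporting endogenous C/EBPb activity. After 24 h exposure, reporter mRNA assayed by RT-PCR, fluorescent labelling, HpaI digestion and capillary electrophoresis; bidirectional fitting versus DMSO.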
CCAAT/enhancer-binding protein beta (Homo sapiens), sequence (P17676 whole entry, looked up): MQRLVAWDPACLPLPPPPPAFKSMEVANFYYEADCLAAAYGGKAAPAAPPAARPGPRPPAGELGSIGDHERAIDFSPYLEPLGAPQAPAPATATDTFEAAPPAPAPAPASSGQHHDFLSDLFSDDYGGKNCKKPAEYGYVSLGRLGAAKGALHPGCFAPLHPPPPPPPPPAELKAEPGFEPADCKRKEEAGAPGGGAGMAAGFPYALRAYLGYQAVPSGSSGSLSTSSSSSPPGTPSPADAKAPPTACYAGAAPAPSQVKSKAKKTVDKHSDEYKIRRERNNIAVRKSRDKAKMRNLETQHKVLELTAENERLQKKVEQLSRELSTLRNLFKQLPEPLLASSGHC

Experiment [4] in a line: ATG_CMV_CIS: Attagene CIS-FACTORIAL HepG2 Assay for human CMV (Internal Marker) (AID 2282928).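 Note: endpoint acts as a background internal control marker rather than a target.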 To be noted: HepG2 CMV promoter reporter, transcription factor profiling; actives raise or lower the signal. A digest of the protocol: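 Reporter transcripts from transfected HepG2 cells are isolated after 24 h of chemical dosing, reverse-transcribed and amplified. Fragments labeled with 6-FAM are cut with HpaI and quantified by capillary electrophoresis; DMSO defines baseline.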

A short description of experiment [5]: ATG_DR4_LXR_CIS: Attagene CIS-FACTORIAL HepG2 Assay for human Liver X Receptor (LXR), DR4 submotif (AID 2282929). The following applies: HepG2 Attagene DR4 cis-reporter, mRNA transcription; actives raise or lower the signal. A digest of the protocol:
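HepG2 cells were transiently transfected with multiple cis-regulated reporter units and dosed for 24 hours. The DR4 reporter mRNA was quantified by RT-PCR, 6-FAM labelling and capillary electrophoresis. Bidirectional fits used DMSO as baseline.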

The target in experiment [6] is Aryl hydrocarbon receptor (Homo sapiens) (UniProt P35869). In words: ATG_Ahr_CIS: Attagene CIS-FACTORIAL HepG2 Assay for human Aryl Hydrocarbon Receptor (Ahr) (AID 2282930). To be noted: HepG2 AhR cis-factorial reporter transcription; actives raise or lower the signal. A digest of the protocol:
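HepG2 cells transiently transfected with cis-element-driven multiplexed reporter units; endogenous AhR activity read as reporter mRNA 24 h after dosing, via RT-PCR, 6-FAM labelling, HpaI digestion and capillary electrophoresis. Bidirectional fit relative to DMSO.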

Experiment [7] can be described thus: ATG_AP_1_CIS: Attagene CIS-FACTORIAL HepG2 Assay for human Activator Protein 1 (AP-1) (AID 2282931). To be noted: HepG2 Attagene cis-factorial AP-1 reporter mRNA; actives raise or lower the signal. A digest of the protocol:
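HepG2 cells transiently transfected with cis-element-driven reporter transcription units, dosed for 24 hours. Reporter mRNA measured by RT-PCR, 6-FAM labelling, HpaI digestion and capillary electrophoresis. Bidirectional fitting against DMSO baseline.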

Experiment [8] in a line: ATG_AP_2_CIS: Attagene CIS-FACTORIAL HepG2 Assay for human Activator Protein 2 (AP-2) (AID 2282932). To be noted: HepG2 AP-2 cis-reporter, Attagene transcription factor profiling; actives raise or lower the signal. A digest of the protocol: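 Read-out: fluorescent reporter mRNA via RT-PCR and capillary electrophoresis, 24 h post-dose in transiently transfected HepG2. Endogenous factors drive cis-promoter reporters; gain or loss of signal fitted bidirectionally against DMSO.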

Experiment [9] can be described thus: ATG_BRE_CIS: Attagene CIS-FACTORIAL HepG2 Assay for human Bone Morphogenetic Protein (BMP) Response Element (BRE) (AID 2282933). To be noted: HepG2 BMP response element reporter, Attagene transcription factor profiling; actives raise or lower the signal. A digest of the protocol: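 Multiplexed cis-reporter assay, HepG2, 24 h exposure. mRNA from reporter units quantified via RT-PCR/CE; DMSO baseline; bidirectional curve fit.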

The target in experiment [10] is Retinoic acid receptor alpha (Homo sapiens) (UniProt P10276). In words: ATG_DR5_RAR_CIS: Attagene CIS-FACTORIAL HepG2 Assay for human Retinoic Acid Receptor Alpha (RARE), DR5 submotif (AID 2282934). To be noted: HepG2 Attagene cis-factorial RARE DR5 reporter, mRNA; actives raise or lower the signal. A digest of the protocol:
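HepG2 cells transiently transfected with multiplexed reporter units; DR5 cis-element drives reporter through endogenous transcription factors. After 24 h dosing, reporter mRNA quantified by RT-PCR, fluorescent labeling, HpaI digestion and capillary electrophoresis; bidirectional fitting versus DMSO.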

Experiment [11] concerns the target Transcription factor E2F1 (Homo sapiens) (UniProt Q01094). Kind of experiment: ATG_E2F_CIS: Attagene CIS-FACTORIAL HepG2 Assay for human E2F Transcription Factor 1 (AID 2282935). The following applies: HepG2 Attagene cis-reporter, E2F reporter RNA transcripts; actives raise or lower the signal. A digest of the protocol:
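Transient MRTU transfection of HepG2; 24 h compound exposure; RNA → oligo(dT) RT → PCR → FAM label → HpaI cut → CE fluorescence. Gain/loss of signal fit against DMSO.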

Experiment [12] can be described thus: ATG_E_Box_CIS: Attagene CIS-FACTORIAL HepG2 Assay for human Enhancer Box (E-box) (AID 2282936). To be noted: HepG2 E-box cis-reporter transcription, actives raise or lower the signal. A digest of the protocol: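 Transiently transfected HepG2, endogenous TF-driven reporters, 24 h dosing. Readout: RT-PCR plus capillary electrophoresis of fluorescent reporter fragments. Gain or loss of signal fitted bidirectionally against DMSO baseline.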

Experiment [13] in a line: ATG_M_61_CIS: Attagene CIS-FACTORIAL HepG2 Assay for M61 Transcription Factor (Internal Marker) (AID 2282937). To be noted: HepG2 Attagene CIS-FACTORIAL M61 internal marker reporter; actives raise or lower the signal. A digest of the protocol: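 HepG2 cells transiently transfected with multiplexed cis-promoter reporter units reporting endogenous transcription factor activity, measured 24 h after dosing. Reporter mRNA quantified by RT-PCR and capillary electrophoresis; bidirectional fit against DMSO baseline.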

A short description of experiment [14]: ATG_EGR_CIS: Attagene CIS-FACTORIAL HepG2 Assay for human Early Growth Response 1 (EGR1) (AID 2282938). To be noted: HepG2 Attagene CIS-FACTORIAL EGR reporter mRNA; actives raise or lower the signal. A digest of the protocol: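 HepG2 cells transiently transfected with cis-element-driven multiplexed reporter units, dosed for 24 h. EGR1-element reporter mRNA quantified by RT-PCR, 6-FAM labelling, HpaI digestion and capillary electrophoresis; bidirectional fit versus DMSO.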

The nature of experiment [15]: ATG_M_19_CIS: Attagene CIS-FACTORIAL HepG2 Assay for M19 Transcription Factor (Internal Marker) (AID 2282939). The following applies: HepG2 Attagene CIS-FACTORIAL M19 internal marker reporter; actives raise or lower the signal. A digest of the protocol:
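Signals come from fluorescence of labelled reporter-specific PCR fragments resolved by capillary electrophoresis, following 24 h treatment of HepG2 cells transfected with cis-promoter reporter units; activity was fitted in both directions relative to DMSO.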

Experiment [16] in a line: ATG_ERE_CIS: Attagene CIS-FACTORIAL HepG2 Assay for Estrogen Response Element (ERE) (AID 2282940). The following applies: HepG2 ERE cis-reporter, Attagene RNA transcript; actives raise or lower the signal. A digest of the protocol: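 Fluorescence of capillary-separated, FAM-labelled reporter cDNA fragments indicates reporter mRNA levels in HepG2 cells exposed to chemicals for 24 h. Transient transfection with cis-regulated units; data fitted in both directions against DMSO.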

The target in experiment [17] is Hepatocyte nuclear factor 3-beta (Homo sapiens) (UniProt Q9Y261). In words: ATG_FoxA2_CIS: Attagene CIS-FACTORIAL HepG2 Assay for human Forkhead box A2 (FOXA2) (AID 2282942). The following applies: HepG2 cis-reporter transcription factor activity, 24 h; actives raise or lower the signal. A digest of the protocol:
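HepG2 transiently transfected with a multiplexed cis-promoter reporter library read endogenous FOXA2 activity. After 24 h compound exposure, reporter mRNA was quantified by RT-PCR, HpaI digestion and capillary electrophoresis. Bidirectional fit against DMSO.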

Experiment [18] is described as follows: ATG_FoxO_CIS: Attagene CIS-FACTORIAL HepG2 Assay for human Forkhead box O (FoxO) (AID 2282943). The following applies: HepG2 Attagene cis-reporter, FoxO element, mRNA; actives raise or lower the signal. A digest of the protocol:
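HepG2 cells transiently transfected with cis-element-driven reporter units report endogenous FoxO activity. After 24 h chemical exposure, reporter mRNA quantified by RT-PCR, fluorescent labeling, HpaI digestion and capillary electrophoresis; bidirectional fit versus DMSO.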

Experiment [19] in a line: ATG_GATA_CIS: Attagene CIS-FACTORIAL HepG2 Assay for human GATA Binding Protein (AID 2282944). The following applies: HepG2 GATA cis-element reporter, Attagene multiplex mRNA; actives raise or lower the signal. A digest of the protocol:
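After transfecting HepG2 cells with multiple cis-regulated reporter units, chemicals are dosed for 24 h; isolated RNA undergoes RT-PCR and fluorescent labeling before capillary electrophoresis, with activity expressed against DMSO.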

Experiment [20] in a line: ATG_Ets_CIS: Attagene CIS-FACTORIAL HepG2 Assay for human Erythroblast Transformation Specific (ETS) (AID 2282941). To be noted: HepG2 ETS cis-reporter transcription, actives raise or lower the signal. A digest of the protocol:
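Bidirectional fit versus DMSO of reporter mRNA signal, detected by RT-PCR and capillary electrophoresis in HepG2 cells transiently transfected with cis-element reporters and dosed 24 h.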

Records with an inconclusive call do not appear. Calls of active or inactive are those of the source. Rule for the calls, unless noted: active = hit-call score of the fitted dose curve at least 0.9, where 1 is the maximum; inactive = score below 0.9.

Transcription factor E2F1 (Homo sapiens), sequence (Q01094 whole entry, looked up): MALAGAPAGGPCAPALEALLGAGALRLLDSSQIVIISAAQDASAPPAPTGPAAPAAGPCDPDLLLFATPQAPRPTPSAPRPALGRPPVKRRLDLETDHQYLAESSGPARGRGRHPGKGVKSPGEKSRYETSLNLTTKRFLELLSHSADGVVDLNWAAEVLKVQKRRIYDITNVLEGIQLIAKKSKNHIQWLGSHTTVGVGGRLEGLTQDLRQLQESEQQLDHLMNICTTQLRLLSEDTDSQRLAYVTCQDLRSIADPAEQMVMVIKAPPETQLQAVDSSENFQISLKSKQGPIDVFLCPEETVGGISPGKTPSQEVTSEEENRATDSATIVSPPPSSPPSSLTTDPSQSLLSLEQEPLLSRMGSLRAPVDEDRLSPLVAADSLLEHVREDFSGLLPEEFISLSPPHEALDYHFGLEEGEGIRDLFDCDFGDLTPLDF
Hepatocyte nuclear factor 3-beta (Homo sapiens), sequence (Q9Y261 whole entry, looked up): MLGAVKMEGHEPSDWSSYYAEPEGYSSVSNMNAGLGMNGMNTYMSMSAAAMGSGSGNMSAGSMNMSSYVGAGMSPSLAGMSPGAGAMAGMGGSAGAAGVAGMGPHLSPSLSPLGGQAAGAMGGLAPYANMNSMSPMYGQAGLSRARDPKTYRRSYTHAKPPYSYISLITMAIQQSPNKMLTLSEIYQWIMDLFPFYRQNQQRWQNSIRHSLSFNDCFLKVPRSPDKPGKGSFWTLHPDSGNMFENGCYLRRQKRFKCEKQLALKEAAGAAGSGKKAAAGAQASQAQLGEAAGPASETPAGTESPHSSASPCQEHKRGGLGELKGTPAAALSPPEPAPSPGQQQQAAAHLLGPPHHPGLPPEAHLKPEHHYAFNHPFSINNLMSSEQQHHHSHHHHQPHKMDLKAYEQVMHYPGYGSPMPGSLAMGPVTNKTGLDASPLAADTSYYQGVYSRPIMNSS
Aryl hydrocarbon receptor (Homo sapiens), sequence (P35869 whole entry, looked up): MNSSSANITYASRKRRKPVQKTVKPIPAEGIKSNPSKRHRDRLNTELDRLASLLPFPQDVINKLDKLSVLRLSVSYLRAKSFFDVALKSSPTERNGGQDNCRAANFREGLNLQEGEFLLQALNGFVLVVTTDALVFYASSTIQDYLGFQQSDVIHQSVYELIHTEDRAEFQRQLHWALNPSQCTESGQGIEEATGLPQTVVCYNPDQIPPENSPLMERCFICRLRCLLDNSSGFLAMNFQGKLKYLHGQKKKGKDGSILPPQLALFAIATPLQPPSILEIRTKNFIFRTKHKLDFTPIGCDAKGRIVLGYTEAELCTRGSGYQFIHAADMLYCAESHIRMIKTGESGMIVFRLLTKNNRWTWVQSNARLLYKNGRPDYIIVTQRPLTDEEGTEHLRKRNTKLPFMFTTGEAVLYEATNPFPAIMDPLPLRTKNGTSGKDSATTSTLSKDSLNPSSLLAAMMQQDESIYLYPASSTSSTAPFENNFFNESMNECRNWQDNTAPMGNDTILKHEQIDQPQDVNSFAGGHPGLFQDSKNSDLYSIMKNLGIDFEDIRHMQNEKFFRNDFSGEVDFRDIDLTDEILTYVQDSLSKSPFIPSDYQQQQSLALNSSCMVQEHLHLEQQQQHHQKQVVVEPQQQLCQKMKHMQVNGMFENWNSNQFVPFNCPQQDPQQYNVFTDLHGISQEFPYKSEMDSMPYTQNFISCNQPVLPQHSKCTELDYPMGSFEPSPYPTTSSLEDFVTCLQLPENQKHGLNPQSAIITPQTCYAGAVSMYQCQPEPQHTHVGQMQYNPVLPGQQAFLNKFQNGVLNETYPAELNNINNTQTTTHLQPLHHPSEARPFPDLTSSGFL
Retinoic acid receptor alpha (Homo sapiens), sequence (P10276 whole entry, looked up): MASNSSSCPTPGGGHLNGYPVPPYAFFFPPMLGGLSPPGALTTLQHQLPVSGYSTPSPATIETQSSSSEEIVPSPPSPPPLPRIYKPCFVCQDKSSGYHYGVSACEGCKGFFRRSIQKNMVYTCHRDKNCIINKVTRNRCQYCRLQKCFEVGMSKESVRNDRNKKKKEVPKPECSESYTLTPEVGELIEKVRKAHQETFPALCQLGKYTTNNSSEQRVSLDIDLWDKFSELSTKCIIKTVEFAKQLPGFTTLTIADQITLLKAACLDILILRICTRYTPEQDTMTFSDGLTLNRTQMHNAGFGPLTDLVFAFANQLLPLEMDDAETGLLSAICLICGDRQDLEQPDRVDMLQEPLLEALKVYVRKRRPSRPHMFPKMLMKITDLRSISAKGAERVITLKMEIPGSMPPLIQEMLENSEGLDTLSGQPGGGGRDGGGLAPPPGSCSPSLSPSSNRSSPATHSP

The AC50 is the concentration at which the activity in the assay is half-maximal. Consider `O=C(Cl)C(F)(F)C(F)(F)C(F)(F)C(F)(F)C(F)(F)C(F)(F)F`, for which the outcome in experiment [1], in experiment [2], in [3], in experiment [4], in [5] and in experiment [6] was inactive. The molecule was classed as inactive in [8], in experiment [9], in [10], in experiment [11], in experiment [12] and in [13]. Also, the result in experiment [14], in [15], in experiment [16], in experiment [17], in experiment [18] and in experiment [19] was inactive. Besides, in experiment [7], the AC50 was 159 µM (active).

As to `CCC(=O)OC(C)c1ccccc1` (centres undefined), the result in experiment [1], in [2], in experiment [3], in [4], in [5] and in experiment [6] was inactive. Further, the molecule was classed as inactive in [7], in [8], in experiment [9], in [10], in [11] and in [12]. In addition, the molecule was called inactive in [14], in experiment [15], in experiment [16], in experiment [20], in experiment [17] and in experiment [18]. The call in experiment [19] was inactive.

Turning to `CCCCCCCCCCCCC[N+](C)(C)Cc1ccccc1`, the call in [1], in [2], in [3], in [4], in experiment [5] and in experiment [6] was inactive. Also, the call in experiment [7], in experiment [8], in experiment [10], in [11], in experiment [12] and in [14] was inactive. Also, the molecule was called inactive in experiment [20], in [17], in [18] and in experiment [19]. Also, the concentration at half-maximal activity (AC50) in experiment [9] was 5.63 µM (active).

As for `CO[Si](C)(CCC(F)(F)C(F)(F)C(F)(F)C(F)(F)C(F)(F)C(F)(F)F)OC`, the outcome in [1], in [2], in experiment [3], in experiment [4], in experiment [5] and in experiment [6] was inactive. For the same molecule, the outcome in experiment [7], in [9], in experiment [10], in experiment [11], in experiment [12] and in [13] was inactive. The molecule was classed as inactive in experiment [14], in experiment [15], in [16], in experiment [20], in experiment [17] and in experiment [18].

Take `Cc1cc(=O)[nH]c(C(C)C)n1`: the call in [1], in experiment [2], in [3], in [4], in experiment [5] and in experiment [6] was inactive. Further, the molecule was classed as inactive in experiment [7], in [8], in experiment [9], in experiment [10], in [11] and in experiment [12]. Besides, the outcome in experiment [14], in experiment [16], in [20], in [17], in experiment [18] and in experiment [19] was inactive.

For the molecule `CCc1ccc(C)nc1`, the molecule was classed as inactive in [1], in [2], in experiment [3], in experiment [4], in experiment [5] and in [6]. Moreover, the molecule was called inactive in experiment [7], in experiment [8], in experiment [9], in experiment [10], in experiment [11] and in experiment [12]. Also, the molecule was classed as inactive in [14], in experiment [15], in experiment [16], in experiment [20], in [17] and in experiment [18]. Moreover, the result in experiment [19] was inactive.

Regarding `C[Si](C)O[Si](C)C`, the molecule was classed as inactive in [1], in [2], in [3], in experiment [4], in [5] and in experiment [6]. In addition, the result in [7], in experiment [9], in [10], in [11], in experiment [12] and in [13] was inactive. For the same molecule, the molecule was classed as inactive in experiment [14], in [15], in experiment [16], in experiment [20], in experiment [17] and in [18]. Besides, the call in [19] was inactive.
